From PubChem BioAssay AID1159580 (chemical genetic matrix, 2015)
Several values for one entry are separate records, joined by “and”; a condition that tells them apart may be missing. Equal values may be shown once. About 2,000 (36%) of roughly 5,500 compounds were called active. Not shown: some 18% with an inconclusive outcome. No stated cut-off is given here; in the data, active means normalized growth mostly below about 0.91 (no sharp cut-off); inconclusive means no clear call, values can overlap the other calls; inactive means mostly above about 0.92. The list shows a part of the results.

Test: chemical genetic growth profiling, strain panel (AID 1159580);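 further: tested at 20 µM; growth read once vehicle control cultures reached saturation at 30 °C; 1 = growth at the plate median or of vehicle wells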
Settings: S. cerevisiae deletion strains, growth OD

Measured: normalized growth

Nc1ccc(C(=O)Oc2ccccc2)c(O)c1
0.651 (active) and 0.94 (inactive): locus YJL095W, strain BCK1, stronger effect = lower value
0.9 (active) and 0.937 (inactive): locus YHR030C, strain SLT2, stronger effect = lower value
inactive: locus YAL021C, strain ccr4, stronger effect = lower value 0.967 | locus YAL026C, strain drs2, stronger effect = lower value 0.915 | locus YAL030W, strain snc1, stronger effect = lower value 0.935 | locus YBL061C, strain skt5, stronger effect = lower value 0.932 | locus YBR009C, strain hhf1, stronger effect = lower value 0.934 | locus YBR021W, strain FUR4, stronger effect = lower value 0.981 | locus YBR023C, strain chs3, stronger effect = lower value 0.925 | locus YBR171W, strain sec66, stronger effect = lower value 0.937 | locus YBR229C, strain ROT2, stronger effect = lower value 0.948 | locus YBR231C, strain swc5, stronger effect = lower value 0.954 | locus YBR279W, strain paf1, stronger effect = lower value 0.957 | locus YCL011C, strain gbp2, stronger effect = lower value 0.929 | locus YCL016C, strain dcc1, stronger effect = lower value 0.942 | locus YCL061C, strain MRC1, stronger effect = lower value 0.951 | locus YCL069W, strain vba3, stronger effect = lower value 0.95 | locus YDL005C, strain med2, stronger effect = lower value 0.971 | locus YDL035C, strain GPR1, stronger effect = lower value 0.867 | locus YDL040C, strain nat1, stronger effect = lower value 0.938 | locus YDL101C, strain DUN1, stronger effect = lower value 0.906 | locus YDL185W, strain tfp1, stronger effect = lower value 0.966 | locus YDR001C, strain nth1, stronger effect = lower value 0.936 | locus YDR069C, strain doa4, stronger effect = lower value 0.948 | locus YDR150W, strain NUM1, stronger effect = lower value 0.957 | locus YDR195W, strain ref2 1.04 | locus YDR297W, strain sur2, stronger effect = lower value 0.932 | locus YDR334W, strain swr1, stronger effect = lower value 0.944 | locus YDR335W, strain msn5, stronger effect = lower value 0.941 | locus YDR392W, strain spt3, stronger effect = lower value 0.81 | locus YEL003W, strain gim4, stronger effect = lower value 0.933 | locus YEL037C, strain rad23, stronger effect = lower value 0.946 | locus YEL061C, strain CIN8 (second series), stronger effect = lower value 0.916 | locus YEL061C, strain CIN8, stronger effect = lower value 0.938 | locus YER015W, strain faa2, stronger effect = lower value 0.944 | locus YER016W, strain bim1, stronger effect = lower value 0.941 | locus YER111C, strain swi4, stronger effect = lower value 0.938 | locus YER155C, strain BEM2, stronger effect = lower value 0.947 | locus YFR010W, strain ubp6, stronger effect = lower value 0.95 | locus YGL167C, strain pmr1, stronger effect = lower value 0.942 | locus YGL227W, strain vid30, stronger effect = lower value 0.927 | locus YGL253W, strain hxk2, stronger effect = lower value 0.967 | locus YHR013C, strain ard1, stronger effect = lower value 0.907 | locus YHR027C, strain rpn1, stronger effect = lower value 0.945 | locus YHR079C, strain IRE1, stronger effect = lower value 0.929 | locus YHR094C, strain hxt1, stronger effect = lower value 0.926 | locus YHR142W, strain chs7, stronger effect = lower value 0.894 | locus YIL073C, strain SPO22, stronger effect = lower value 0.764 | locus YJL092W, strain hpr5, stronger effect = lower value 0.943 | locus YJL095W, strain BCK1 (second series), stronger effect = lower value 0.936 | locus YJL115W, strain asf1, stronger effect = lower value 0.936 | locus YJL129C, strain trk1, stronger effect = lower value 0.892 | locus YJL134W, strain LCB3, stronger effect = lower value 0.955 | locus YJL154C, strain vps35, stronger effect = lower value 0.941 | locus YJL164C, strain tpk1, stronger effect = lower value 0.919 | locus YJL166W, strain qcr8, stronger effect = lower value 0.935 | locus YJL187C, strain SWE1 (second series), stronger effect = lower value 0.876 | locus YJL187C, strain SWE1, stronger effect = lower value 0.944 | locus YJR043C, strain POL32, stronger effect = lower value 0.932 | locus YJR066W, strain TOR1, stronger effect = lower value 0.893 | locus YKL009W, strain mrt4, stronger effect = lower value 0.894 | locus YKL160W, strain elf1, stronger effect = lower value 0.942 | locus YKL190W, strain CNB1, stronger effect = lower value 0.939 | locus YKR091W, strain srl3, stronger effect = lower value 0.948 | locus YLL001W, strain dnm1, stronger effect = lower value 0.951 | locus YLL026W, stronger effect = lower value 0.943 | locus YLL041C, strain sdh2, stronger effect = lower value 0.929 | locus YLR027C, strain aat2, stronger effect = lower value 0.927 | locus YLR058C, strain SHM2, stronger effect = lower value 0.909 | locus YLR113W, strain HOG1, stronger effect = lower value 0.862 | locus YLR221C, strain rsa3, stronger effect = lower value 0.932 | locus YLR258W, strain gsy2, stronger effect = lower value 0.948 | locus YLR342W, strain FKS1, stronger effect = lower value 0.915 | locus YLR357W, strain rsc2, stronger effect = lower value 0.919 | locus YLR370C, strain arc18, stronger effect = lower value 0.927 | locus YLR384C, strain iki3, stronger effect = lower value 0.962 | locus YML016C, strain PPZ1, stronger effect = lower value 0.924 | locus YMR058W, strain fet3, stronger effect = lower value 0.929 | locus YMR125W, strain sto1, stronger effect = lower value 0.942 | locus YMR129W, stronger effect = lower value 0.946 | locus YMR231W, strain pep5, stronger effect = lower value 0.983 | locus YNL067W, strain RPL9B, stronger effect = lower value 0.867 | locus YNL128W, strain TEP1, stronger effect = lower value 0.905 | locus YNL153C, strain GIM3, stronger effect = lower value 0.905 | locus YNL183C, strain NPR1, stronger effect = lower value 0.859 | locus YNL209W, strain ssb2, stronger effect = lower value 0.955 | locus YNL248C, strain rpa49, stronger effect = lower value 0.923 | locus YNL250W, strain rad50, stronger effect = lower value 0.95 | locus YNL322C, strain KRE1 (second series), stronger effect = lower value 0.942 | locus YNR049C, strain mso1, stronger effect = lower value 0.933 | locus YOL012C, strain htz1 1.98 | locus YOR001W, strain rrp6, stronger effect = lower value 0.92 | locus YOR061W, strain CKA2, stronger effect = lower value 0.928 | locus YOR069W, strain VPS5, stronger effect = lower value 0.95 | locus YOR070C, strain gyp1, stronger effect = lower value 0.937 | locus YOR080W, strain dia2, stronger effect = lower value 0.961 | locus YOR083W, strain WHI5, stronger effect = lower value 0.93 | locus YOR106W, strain vam3, stronger effect = lower value 0.878 | locus YOR231W, strain MKK1, stronger effect = lower value 0.923 | locus YOR265W, strain rbl2, stronger effect = lower value 0.931 | locus YOR290C, strain snf2, stronger effect = lower value 0.885 | locus YPL051W, strain arl3, stronger effect = lower value 0.938 | locus YPL078C, strain atp4, stronger effect = lower value 0.929 | locus YPL106C, strain sse1, stronger effect = lower value 0.965 | locus YPL240C, strain hsp82, stronger effect = lower value 0.953 | locus YPL256C, strain CLN2, stronger effect = lower value 0.904
active: locus YCL029C, strain bik1, stronger effect = lower value 0.883 | locus YCR088W, strain abp1, stronger effect = lower value 0.921 | locus YDL074C, strain BRE1, stronger effect = lower value 0.67 | locus YDL134C, strain PPH21, stronger effect = lower value 0.837 | locus YDL192W, strain arf1, stronger effect = lower value 0.807 | locus YDR101C, strain arx1, stronger effect = lower value 0.864 | locus YDR137W, strain rgp1, stronger effect = lower value 0.545 | locus YDR159W, strain sac3, stronger effect = lower value 0.862 | locus YDR162C, strain NBP2, stronger effect = lower value 0.567 | locus YDR318W, strain mcm21, stronger effect = lower value 0.765 | locus YDR388W, stronger effect = lower value 0.884 | locus YDR502C, strain sam2, stronger effect = lower value 0.767 | locus YER110C, stronger effect = lower value 0.86 | locus YER155C, strain BEM2 (second series), stronger effect = lower value 0.533 | locus YER167W, strain BCK2, stronger effect = lower value 0.759 | locus YGL078C, strain dbp3, stronger effect = lower value 0.893 | locus YGL086W, strain mad1, stronger effect = lower value 0.801 | locus YGL173C, strain kem1, stronger effect = lower value 0.899 | locus YGL240W, strain doc1, stronger effect = lower value 0.864 | locus YGL248W, strain PDE1, stronger effect = lower value 0.864 | locus YGR135W, strain pre9, stronger effect = lower value 0.676 | locus YGR252W, strain gcn5, stronger effect = lower value 0.589 | locus YHR079C, strain IRE1 (second series), stronger effect = lower value 0.864 | locus YHR129C, strain ARP1, stronger effect = lower value 0.88 | locus YHR200W, strain rpn10, stronger effect = lower value 0.913 | locus YIL066C, strain RNR3, stronger effect = lower value 0.741 | locus YIL125W, strain kgd1, stronger effect = lower value 0.922 | locus YIR030C, strain dcg1, stronger effect = lower value 0.867 | locus YJL168C, strain set2, stronger effect = lower value 0.921 | locus YJR075W, strain HOC1, stronger effect = lower value 0.84 | locus YKL068W, stronger effect = lower value 0.93 | locus YKL085W, strain MDH1 (second series), stronger effect = lower value 0.914 | locus YKL085W, strain MDH1, stronger effect = lower value 0.914 | locus YKR001C, strain vps1, stronger effect = lower value 0.672 | locus YKR026C, strain gcn3, stronger effect = lower value 0.896 | locus YLR039C, strain RIC1, stronger effect = lower value 0.346 | locus YLR102C, strain apc9, stronger effect = lower value 0.917 | locus YLR262C, strain YPT6 (second series), stronger effect = lower value 0.558 | locus YLR262C, strain YPT6, stronger effect = lower value 0.352 | locus YLR268W, strain sec22, stronger effect = lower value 0.861 | locus YLR320W, strain mms22, stronger effect = lower value 0.797 | locus YLR330W, strain CHS5, stronger effect = lower value 0.876 | locus YLR342W, strain FKS1 (second series), stronger effect = lower value 0.662 | locus YLR371W, strain rom2, stronger effect = lower value 0.77 | locus YLR418C, strain cdc73, stronger effect = lower value 0.453 | locus YML032C, strain rad52, stronger effect = lower value 0.774 | locus YML120C, strain ndi1, stronger effect = lower value 0.904 | locus YML124C, strain tub3, stronger effect = lower value 0.904 | locus YMR078C, strain ctf18, stronger effect = lower value 0.861 | locus YMR205C, strain PFK2, stronger effect = lower value 0.861 | locus YMR223W, strain ubp8, stronger effect = lower value 0.825 | locus YMR307W, strain GAS1, stronger effect = lower value 0.402 | locus YNL071W, strain lat1, stronger effect = lower value 0.786 | locus YNL233W, strain BNI4, stronger effect = lower value 0.788 | locus YNL271C, strain bni1, stronger effect = lower value 0.918 | locus YNL298W, strain CLA4, stronger effect = lower value 0.908 | locus YNL307C, strain MCK1, stronger effect = lower value 0.323 | locus YNR052C, strain pop2, stronger effect = lower value 0.883 | locus YOL147C, strain pex11, stronger effect = lower value 0.767 | locus YOR136W, strain idh2, stronger effect = lower value 0.919 | locus YOR144C, strain elg1, stronger effect = lower value 0.888 | locus YOR184W, strain ser1, stronger effect = lower value 0.504 | locus YOR270C, strain vph1, stronger effect = lower value 0.732 | locus YOR316C, strain cot1, stronger effect = lower value 0.918 | locus YPR119W, strain clb2, stronger effect = lower value 0.91 | locus YPR141C, strain kar3, stronger effect = lower value 0.896 | locus YPR163C, strain tif3, stronger effect = lower value 0.71 | locus YPR167C, strain met16, stronger effect = lower value 0.885 | strain wtn01, stronger effect = lower value 0.751
